Source: PubChem (National Center for Advancing Translational Sciences (NCATS))
Shown are actives, neighbours in structure and some others; about 1.3% of the full set was active somewhere.
Rango complex inh – qHTS Assay for Inhibitors of Rango (Ran-regulated importin-beta cargo) - Importin beta complex formation; Potency, µM (titrated, usually from 92.2 µM), for inactives: at the top dose inhibition of complex formation; 0.031% of 340,000 active; Importin subunit beta-1 (Homo sapiens), Q14974; Rango CFP/YFP FRET sensor + importin beta, 45 min;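 note: potency is the fitted concentration of half-maximal effect; 0% = DMSO wells and 100% = buffer wells lacking importin beta; nearly all actives have a fitted effect of over 15% in size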
Target sequence (Q14974 whole entry, looked up): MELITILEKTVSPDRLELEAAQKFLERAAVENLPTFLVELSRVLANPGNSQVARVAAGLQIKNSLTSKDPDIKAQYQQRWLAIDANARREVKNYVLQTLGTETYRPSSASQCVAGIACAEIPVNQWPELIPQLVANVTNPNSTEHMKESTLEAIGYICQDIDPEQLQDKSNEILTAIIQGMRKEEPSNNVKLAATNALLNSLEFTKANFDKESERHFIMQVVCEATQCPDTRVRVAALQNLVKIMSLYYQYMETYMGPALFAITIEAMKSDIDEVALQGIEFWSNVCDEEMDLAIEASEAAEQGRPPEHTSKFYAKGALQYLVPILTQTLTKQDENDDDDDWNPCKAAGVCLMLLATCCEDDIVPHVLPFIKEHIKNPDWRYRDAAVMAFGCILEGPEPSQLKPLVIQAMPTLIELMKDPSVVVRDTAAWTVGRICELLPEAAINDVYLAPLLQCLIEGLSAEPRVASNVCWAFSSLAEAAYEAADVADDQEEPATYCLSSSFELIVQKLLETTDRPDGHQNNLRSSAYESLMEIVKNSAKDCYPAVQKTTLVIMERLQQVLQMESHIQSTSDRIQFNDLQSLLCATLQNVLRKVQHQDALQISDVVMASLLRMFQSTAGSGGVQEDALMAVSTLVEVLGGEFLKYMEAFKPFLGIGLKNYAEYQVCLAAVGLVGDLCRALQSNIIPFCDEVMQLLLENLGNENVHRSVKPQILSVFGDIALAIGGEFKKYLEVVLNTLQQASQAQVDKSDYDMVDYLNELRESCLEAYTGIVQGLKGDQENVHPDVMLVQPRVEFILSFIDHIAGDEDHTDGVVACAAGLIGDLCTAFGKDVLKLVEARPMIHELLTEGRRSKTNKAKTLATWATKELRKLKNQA
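Inhibition scored from the CFP 486 nm/YFP 530 nm FRET ratio 45 min after adding 0.125 microM importin beta to 50 nM Rango biosensor preincubated 5 min with compound (room temperature, PBS with DTT, Tween-20, BSA). No-importin wells as positive control.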
KCNH2 3.1 inh – qHTS for Inhibitors of KCHN2 3.1: Mutant qHTS. U2OS KCNH2 3.1, thallium flux FluxOr; hits give low values. activity change, % (tested at about 1.8 µM). 0.95% of 340,000 active. AID 720553, 2013;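 active = maximum activity change below -70%; inconclusive = maximum activity change from -70% to -50%; inactive = maximum activity change above -50%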;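 note: thallium influx rate constant from kinetic fluorescence after stimulation buffer; % is set by controls: 0 for no effect and ±100 for the full control effect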
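Channel expression came from 3.1 mutant virus (1.77 x 10^8 /mL) applied to suspended U2OS cells for 4 h. Flux was tracked with FluxOr dye plus Red40 quencher, and kinetic rate constants normalized to controls.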
hERG WT inh – qHTS for Inhibitors of KCHN2 3.1: Wildtype qHTS; 0.37% of 340,000 active; activity change, % at 1.84 µM; Voltage-gated inwardly rectifying potassium channel KCNH2 (Homo sapiens), Q12809; U2OS, BacMam KCNH2, thallium flux FluxOr; hits give low values;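 active = maximum activity change below -70%; inconclusive = maximum activity change between -70% and -50%; inactive = maximum activity change above -50%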; note: % is set by controls: 0 for no effect and ±100 for the full control effect
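U2OS cells were transduced with wild-type KCNH2 virus (2.03 x 10^8 / mL) for 4 h at room temperature, then cultured overnight at 37 C. Thallium flux was read with FluxOr dye. Rate constants were normalized to DMSO controls.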
Rango release inh – qHTS Assay for Inhibitors of RanGTP induced Rango (Ran-regulated importin-beta cargo) - Importin beta complex dissociation; Biochemical FRET Rango-importin beta, RanGTP-induced dissociation; Potency, µM (doses to about 46.1 µM), for inactives: top-dose activity change, negative = inhibition; 0.071% of 340,000 active; Snurportin-1 (Homo sapiens) + GTP-binding nuclear protein Ran (Homo sapiens) + Importin …; note: potency is the fitted concentration of half-maximal effect; % of control where 0% means no effect; nearly all actives have a fitted effect of over 45% in size
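Quantitative HTS using a FRET biosensor: 0.1 uM Rango, 0.25 uM importin beta, 0.6 uM Ran, 2 mM GTP, 0.2 uM RCC1 final, PBS with DTT, Tween-20 and BSA. Post-read taken 45 min after Ran addition.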
* = called active by the depositor; ? = inconclusive; · = no result shown. Unless noted, calls come from the whole dose curve.

SMILES | Rango complex inh | KCNH2 3.1 inh | hERG WT inh | Rango release inh
CSc1ncnc2c1ncn2CCCN(C)Cc1ccco1 | · | -3 | -4 | ·
CC(C)(C)c1cc(C2COC(=O)COCCOCC(=O)OCCOCCO2)cc(C(C)(C)C)c1O (centres undefined) | -1% | -3 | 11 | 2%
Cc1cccc(NC(=O)/C(=C/c2cccc([N+](=O)[O-])c2)NC(=O)c2cccs2)c1 | -1% | -10 | 31 | 0%
C/C=C/c1ccc(OCC(O)CNCCc2ccc(OC)cc2)c(OC)c1 (centres undefined) | 0% | -71* | 3 | -11%
CCCC(=O)NC(c1ccc(C(C)C)cc1)c1ccc2cccnc2c1O (centres undefined) | 1% | -1 | -2 | -2%
CCOC(=O)C1(CCOc2ccccc2)CCN(Cc2cc(OC)ccc2OC)CC1 | -3% | -88* | -80* | -8%
O=C(Nc1ccccc1N1CCN(C(=O)c2ccc(Cl)cc2)CC1)c1ccc([N+](=O)[O-])o1 | 0% | -93* | -94* | 5%
COc1ccc(/C=C(\NC(=O)c2ccc([N+](=O)[O-])cc2)C(=O)NCCCn2ccnc2)cc1 | 0% | -35 | -111* | 3%
COc1ccc(CCNC(=O)C(=O)NCC2OCCN2S(=O)(=O)c2cc(F)ccc2F)cc1 (centres undefined) | -1% | -143* | 8 | 0%
Clc1cccc(-c2nnc(SC/C=C/c3ccccc3)n2Cc2ccco2)c1 | -1% | -98* | -17 | 0%
COC(=O)c1sccc1NC(=O)c1c(-c2ccccc2)noc1C | 4% | -74* | 0 | 2%
O=c1oc2cc(O)ccc2cc1-c1nc2c(s1)CCc1ccccc1-2 | ? | -32 | -157* | ?
Cc1c(Cl)cccc1NC(=O)CCN1C(=O)NC(C)(C)C1=O | 0% | 1 | -1 | 22%
COc1ccccc1OCC(=O)Nc1cc(Cl)ccc1N1CCCCC1 | ? | -21 | -24 | -8%
O=C(NCCc1ccccc1)c1ccc(-c2ccc(F)cc2)o1 | 4% | 8 | 7 | 26%
CCCN(CC1CCCO1)C(=O)CCc1nnc(CCc2ccc(OC)cc2)o1 (centres undefined) | 0% | 15 | -1 | -12%
COc1ccc(NS(=O)(=O)c2cccc(C(=O)N3CCCC3)c2)cc1 | -3% | 5 | -5 | 0%
C/C=C/c1ccc(OCC(O)CN2CCCCC2CC)c(OC)c1 (centres undefined) | -1% | -24 | 22 | 6%
CC1CC(C)CN(CC(=O)Nc2ccc3c(c2)OCCO3)C1 (centres undefined) | 3% | -139* | -113* | 0%
CC(=O)NCCc1ccc(C(=O)CSc2nnc(C3CC3)n2C2CC2)cc1 | -1% | -10 | -5 | 2%
N#C/C(=C\c1ccccc1C(F)(F)F)C(=O)Nc1ccccc1 | 2% | -177* | 1 | -12%
O=C(C=Cc1ccccc1)CC(c1ccccc1)N1CCOCC1 (centres undefined) | 0% | 2 | -10 | 2%
N#C/C(=C/c1ccc(N2CCCCC2)o1)C(=O)Nc1ccc(Cl)cc1 | ? | ? | -38 | ?
O=S(=O)(NC1CC1)c1ccc(Br)cc1N1CCC[C@H]1CO | 3% | 5 | 10 | -2%
CCCC(=O)NC(c1ccccc1Cl)c1ccc2cccnc2c1O (centres undefined) | 0% | -97* | -17 | -12%
SMILES | Rango complex inh | KCNH2 3.1 inh | hERG WT inh | Rango release inh
O=C(NCCCn1ccnc1)C(Cc1ccc([N+](=O)[O-])cc1)N1C(=O)c2ccccc2C1=O (centres undefined) | -2% | -88* | -119* | -2%
CCN1/C(=C2\C(=O)N(c3ccccc3)N=C2C)C=Cc2cc(C)ccc21 | 0% | -102* | 0 | 3%
Cc1cccc(C(C)C)c1NC(=O)c1c(-c2ccccc2)noc1C | -3% | -3 | -10 | 13%
Cc1ccccc1CNC(=O)CN(c1ccccc1Cl)S(C)(=O)=O | 0% | 4 | -7 | 0%
CC(C)N(C(C)C)S(=O)(=O)c1ccc(NC(=O)c2cnccn2)cc1 | 0% | 8 | 8 | -1%
COc1ccc(C(=O)C2CCCN(Cc3cc(Cl)ccc3O)C2)c(OC)c1 (centres undefined) | -14% | -74* | 18 | 0%
O=C(/C=C/c1ccc(Cl)cc1)N1CCN(c2ccc(Cl)cc2[N+](=O)[O-])CC1 | 0% | -96* | -133* | 5%
COc1ccc(-c2nc3c(c(=O)[nH]c(=O)n3Cc3ccccc3)n2CCO)cc1 | -2% | -3 | -4 | -12%
CCN(CC(=O)Nc1ccc(OC(F)F)cc1)C1CCCCC1 | -2% | -92* | -8 | 14%
COc1ccc(NC(=O)NC2(C(=O)N3CCCCC3)CCCCC2)cc1 | 4% | -2 | 9 | 10%
CCOC(=O)c1c(NC(=O)CSc2nnnn2-c2ccccc2OCC)sc2c1CC(C)(C)NC2(C)C | 5% | -81* | -19 | 10%
Cc1ccc(CNC(=O)c2cc3c(=O)n4ccccc4nc3n(CC3CCCO3)c2=N)cc1 (centres undefined) | ? | -71* | -24 | ?
Clc1ccc(-c2csc(=Nc3cccnc3)n2CCCn2ccnc2)cc1Cl | -5% | ? | 16 | -1%
O=C(NCCc1c[nH]c2ccccc12)C1CCN(S(=O)(=O)c2ccccc2)CC1 | -1% | -2 | 1 | 2%
CCCn1c2ccccc2c2cnn(CC(=O)NC3CCC(C)CC3)c(=O)c21 (centres undefined) | 2% | 13 | -3 | 6%
Nc1nc(-c2ccccc2)cn1N | ? | 8 | -1 | 21µM*
CC(=O)c1ccc(Nc2c3c(nc4ccccc24)CCCC3)cc1 | 1% | -10 | -77* | ?
Cc1cccc(CN2CCC(C(=O)Nc3cccc(-c4cscn4)c3)CC2)n1 | 1% | 9 | 29 | 1%
Cc1ccc(NC(=O)COC(=O)c2oc3ccccc3c2C)cc1S(=O)(=O)N1CCOCC1 | -3% | -8 | -4 | 6%
O=C(CCc1ccccc1)NC1CCS(=O)(=O)C1 (centres undefined) | -1% | 7 | -6 | -1%
O=C(O)c1ccccc1C(=O)c1ccc(Sc2ccc(Cl)cc2)c([N+](=O)[O-])c1 | -6% | 4 | 0 | 13%
O=c1c(-c2ccccc2)c(O)c2ccccc2n1-c1ccccc1 | 0% | -72* | -18 | 11%
Cc1c(CN2CCC(C(=O)Nc3cccc(-c4cccc(Cl)c4)c3)CC2)cnn1C | 4% | -85* | -100* | 12%
COc1ccc(CCNCC(O)COc2ccc(Cl)cc2)cc1OC (centres undefined) | 8% | ? | 37 | -5%
COc1ccc(CNCCC(c2ccc(F)cc2)c2ccc(OC(C)C)cc2)cc1OC (centres undefined) | 0% | ? | -37 | 2%
CCOC(=O)c1c(NC(=O)CSc2nnnn2-c2ccccc2)sc2c1CC(C)(C)NC2(C)C | -1% | -41 | 10 | -1%
COc1cccc(C(=O)Nc2ccc(NC(=O)c3ccco3)c(Cl)c2)c1 | 4% | 5 | -4 | -10%
C=CCc1ccc(OCC(O)CN2CCC(Cc3ccccc3)CC2)c(OC)c1 (centres undefined) | 3% | -86* | -31 | 2%
